The structures appear in SMILES notation. Out of some 300,000 compounds screened, about 1,500 (0.5%) were called active.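 How the source made its calls: active means inhibition above the mean of all tested compounds plus 3 SD, set per screening campaign (cut at about 17% in these data); inactive means the rest.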 The list comes from a sample in which actives are over-represented; it also holds similar structures and randomly drawn compounds.

In the assay the test system is cathepsin L1 (Fasciola hepatica). Briefly: CTSL1 protease inhibition, fluke enzyme – biochemical, QFRET, fluorogenic peptide substrate, counter-screen for PFM18AAP inhibitor project, primary screen (AID 1906).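 Further: 0% = plate median of test compound wells and 100% = 1 µM Z-Phe-Ala-diazomethylketone.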 The note with it: recombinant F. hepatica cathepsin L1, Z-Leu-Arg-MCA fluorescence; at 5.96 µM; stronger effect = higher value. (In general: A counterscreen serves to expose hits that act by an unwanted route or on another target.)
As for `COc1ccccc1CCNC(=O)CN1C(=O)NC2(CCCC2)C1=O`, the inhibition was -1.76% (inactive).
With `C[C@H](NC(=O)OC(C)(C)C)c1nnc(SCC(=O)Nc2ccc(Br)cc2)o1` the figure was 9.5% (inactive); with `O=C(COc1ccccc1)Nc1cc2c3c(c1)CC(=O)N3CCC2`, -2.44% (inactive).
For the molecule `CCN(CC(=O)Nc1ccc(NC(C)=O)cc1)C(=O)C1CC(=O)N(Cc2ccc(C)cc2)C1` (stereo not given), the inhibition is 6.92% (inactive).
Consider `Cc1ccc(S(=O)(=O)CC(=O)Nc2nnc(C)s2)cc1`, for which the inhibition was -3.43% (inactive).
With `COc1cccc2sc(N(CCCN(C)C)C(=O)CCS(=O)(=O)c3ccccc3)nc12` the figure was 52.7% (active).
Consider `O=C(NCc1ccco1)c1nc(-c2ccccc2)n(-c2ccccc2)n1`, for which the inhibition is -1.81% (inactive).
Regarding `COc1ccc(NC(=O)NCCN2CCN(c3ccc(C)cc3)CC2)c(Cl)c1`, the inhibition is 2.74% (inactive).
`CCOC(=O)Nc1sc(C(=O)N(C)C)c(C)c1C(=O)OCC`: the inhibition was 3.33% (inactive).
Consider `Cc1cc(C(=O)OC(C)C(=O)NC2CCCCC2C)c(C)o1` (stereo not given), for which the inhibition was 1.05% (inactive).
As to `[2H]C(CCOS(N)(=O)=O)c1ccccc1` (stereo not given), the inhibition was 1.8% (inactive).
With `CCCNC(=O)C(=O)Nc1cc2c3c(c1)CCC(=O)N3CCC2` the figure was 57.1% (active).
Turning to `COC(=O)[C@H](C)NC(=O)Nc1ccc(OC(F)(F)F)cc1`, the inhibition was -1.87% (inactive).
`N#C/C(=C\c1ccccc1)c1n[nH]c(Cn2cncn2)n1`: the inhibition was 3.03% (inactive).
With `COc1ccccc1CCNC(=O)C(=O)NCCC1CCCCN1S(=O)(=O)c1cccs1` (stereo not given) the figure was 17.3% (active).
With `CC1CCN(S(=O)(=O)c2ccc3ncn(CC(=O)N(C)C4CCCCC4)c(=O)c3c2)CC1` the figure was 1.81% (inactive); with `CC(C)C(=O)Nc1c(O)c2ccccc2[nH]c1=O`, -1.29% (inactive).
With `CCOc1ccc2nc(/N=C/c3nc(-c4ccccc4)oc3O)sc2c1` the figure was 5.43% (inactive).
As to `Cc1ccc(NC(=S)N(Cc2ccco2)C(C)c2cccs2)cc1` (stereo not given), the inhibition is 22.4% (active).
Turning to `O=C1CSC(=S)N1c1ccc(O)cc1`, the inhibition was 2.41% (inactive).
With `COc1ccccc1C(=O)COC(=O)CSCC(=O)Nc1cc(C)on1` the figure was -19.3% (inactive); with `C=CCNC(=O)CSc1nc2scc(-c3ccco3)c2c(=O)n1CC=C`, 35.5% (active); with `O=C(CSCc1cccs1)N1CCCC1`, -3.58% (inactive).
With `O=C(O)c1ccc2c(c1)C(=O)N(NC(=O)c1ccc(O)cc1)C2=O` the figure was -4.02% (inactive); with `C=CCn1c(SCc2csc(C)n2)nc2scc(-c3ccc(C)o3)c2c1=O`, 1.45% (inactive); with `COc1ccc(Cl)cc1NC(=O)COC(=O)C(CC(C)C)N1C(=O)C2CC=CCC2C1=O` (stereo not given), 39.5% (active).
With `O=C(NCc1ccccc1Cl)C1CCCN1S(=O)(=O)c1ccc(F)cc1` (stereo not given) the figure was -1.27% (inactive); with `O=C(CN1CCN(S(=O)(=O)c2ccc(F)cc2)CC1)NC1CC1`, 0.44% (inactive).
As to `C/C(CCC(=O)OC[C@H]1O[C@H](C#Cc2ccccc2)C=C[C@@H]1Oc1ccc(C)cc1)=N\OC[C@@H](O)[C@H]1O[C@@H]2OC(C)(C)O[C@@H]2[C@H]1O`, the inhibition is -0.48% (inactive).
For `C/C(=N\NC(N)=S)c1ccncc1`, the inhibition was 3.21% (inactive).
With `CCOC(=O)NC(=O)CSc1nnc(SCCC(=O)O)s1` the figure was -3.27% (inactive); with `O=C(Cc1c(Cl)cccc1Cl)NC1CC1`, 4.27% (inactive); with `COc1ccc(C(CCN(Cc2ccc(OC)c(OC)c2)C(=O)CCl)c2ccccc2)cc1` (stereo not given), 59.9% (active).
With `CCOC(=O)Cc1ncccc1C(=O)Nc1ccc(OC(F)(F)F)cc1` the figure was 2.95% (inactive); with `Cc1cccc2nc(CNc3ccc(F)cc3)cn12`, -0.43% (inactive); with `Cc1ccc(CNC(=O)Cn2cnc(S(=O)(=O)N3CCCCC3)c2)o1`, 17.4% (active).
With `COc1ccc(CC(NC(C)=O)C(=O)N2CCN(C(=O)Nc3cccc(Cl)c3)CC2)cc1OC` (stereo not given) the figure was -4.54% (inactive).
For `Cc1onc(-c2ccccc2)c1C(=O)NNC(=S)NC(=O)c1ccc(F)cc1`, the inhibition was 6.16% (inactive).
For the molecule `O=C(c1ccc(-c2ccccc2)cc1)C1CCCN(C(=O)c2cncs2)C1` (stereo not given), the inhibition is 0.67% (inactive).
Regarding `Nc1c(N(CCO)C(=O)C2CCCCC2)c(=O)[nH]c(=O)n1Cc1ccccc1`, the inhibition was 23.6% (active).
In the case of `Cc1cc2cc3c(N)[nH]nc3nc2cc1C`, the inhibition was 0.69% (inactive).
With `CC(=O)Nc1ccc(CN2CCN(Cc3ccc(F)c(F)c3)C(CCO)C2)cc1` (stereo not given) the figure was -1.18% (inactive); with `COc1ccc(N2CCN(C(C)=C3C(=O)c4ccccc4C3=O)CC2)cc1`, 0.37% (inactive).
Regarding `CCOCCCNc1c(CC)c(C)c(C#N)c2nc3ccccc3n12`, the inhibition was 2.01% (inactive).
As to `Cc1ccccc1-c1ccc(Nc2ccc(C(=O)N3CCOCC3)cc2)nn1`, the inhibition is 0.35% (inactive).
On to `O=C(O)c1cccnc1NC1CCCC1`, for which the inhibition was 1.66% (inactive).
`COc1ccc(F)cc1S(=O)(=O)NCC(c1ccc2c(c1)OCO2)N1CCN(C)CC1` (stereo not given): the inhibition is 4.62% (inactive).
With `CCn1ccnc1CN(C)Cc1nc(-c2ccc3c(c2)OCO3)no1` the figure was -4.87% (inactive).
With `Nc1c(Cl)cc(-c2csc(N3CCCC3c3nc4cc(Cl)c(Cl)cc4n3CCOCCO)n2)cc1Cl` (stereo not given) the figure was 1.62% (inactive); with `CCOc1cc(NC(=O)CCl)c(OCC)cc1NC(C)=O`, 83.7% (active).
With `COc1ccc(NC(=O)CN2C(=O)COc3ccc(S(=O)(=O)N4CCOCC4)cc32)cc1`, the inhibition was -1.53% (inactive).
With `C/C=C(\C)C(=O)NCCN1C2=NC[C@H](Cc3ccc(O)cc3)N2C[C@@H]1Cc1ccc(OC)cc1`, the inhibition is -2.36% (inactive).
With `Cc1cc(NC(=O)CCC(=O)N(c2cccc(F)c2)C(C(=O)NC2CCCC2)c2ccncc2)no1` (stereo not given) the figure was -0.94% (inactive).
With `O=c1[nH]c(N2CCOCC2)nc2ccccc12` the figure was 0.18% (inactive).
As to `Cc1ccc(OCCNC(=O)CCNS(=O)(=O)c2ccc(Br)cc2)cc1`, the inhibition was 0.55% (inactive).
With `CCN(Cc1ccccc1)C(=O)Cc1ccc(OC)c(S(=O)(=O)N2CCOCC2)c1` the figure was -0.92% (inactive); with `Cc1ccc(C2Nc3ccccc3C(=O)N2CCN2CCNC2=O)cc1` (stereo not given), 28.6% (active); with `O=C(NCCC1CCCCN1S(=O)(=O)c1cccs1)C(=O)Nc1ccc(F)cc1F` (stereo not given), 2.68% (inactive).
With `CCSc1nc2c(c(=O)[nH]1)C(c1cccnc1)C(C(=O)OC(C)C)=C(C)N2` (stereo not given) the figure was 4.8% (inactive); with `Cc1cc(C)c(NC(=O)CN2CCOCCOCCOCCOCC2)c(C)c1`, 2.85% (inactive); with `Cc1ccc(SCC(=O)Nc2nncs2)cc1`, -3.07% (inactive).
With `CCCCCCCNC(=O)C1(CC2CC(c3cccc(Br)c3)=NO2)CCN(C(=O)c2cc(OCC)c(OCC)c(OCC)c2)CC1` (stereo not given) the figure was 30% (active).
As for `O=C1OC(NC(=O)c2ccccc2)C(N2CCOCC2)=C1Cl` (stereo not given), the inhibition was 5.28% (inactive).
With `O=C1CC2(CCN(C(=O)COc3ccc(F)cc3)CC2)Oc2ccccc21` the figure was -0.88% (inactive).
With `O=C(CSC1CC(=O)N(CCc2ccccc2)C1=O)Nc1ccc(Cl)cc1` (stereo not given) the figure was -0.89% (inactive); with `O=C(Cc1ccccc1)n1nc(-c2ccccc2)nc1NCc1ccco1`, 51.2% (active); with `Cc1ccc(Nc2c(F)c(F)c(F)c(F)c2C(=O)O)c(C)c1`, -4.87% (inactive).
`Cn1cc(S(=O)(=O)Nc2ccc(Cl)cc2Cl)c(=O)n(C)c1=O`: the inhibition was -0.98% (inactive).
Consider `O=C(NC(=S)NC1CCS(=O)(=O)C1)c1cccc([N+](=O)[O-])c1` (stereo not given), for which the inhibition is -1.84% (inactive).
Regarding `Cc1ccc(N(C(=O)c2snc(C(N)=O)c2N)C(C(=O)NCC2CCCO2)c2c[nH]c3ccccc23)cc1` (stereo not given), the inhibition is -0.55% (inactive).
With `CN(C)c1nc(NN)nc(Nc2ccc(F)cc2)n1` the figure was 11% (inactive); with `COc1ccccc1C(=O)Nc1ccc(OCc2nnc3c4ccccc4c(C)nn23)cc1`, -0.1% (inactive).
With `COc1ccc(/C=N/NC(=O)C(C)N(c2ccc(OC)cc2)S(C)(=O)=O)cc1` (stereo not given) the figure was -4.5% (inactive).
Consider `COc1ccccc1C(CNC(=O)c1cccc(NS(=O)(=O)c2ccc(Br)cc2)c1)N(C)C` (stereo not given), for which the inhibition was 4.17% (inactive).
As for `O=C(CN1C(=O)c2ccccc2C1=O)NCc1ccc(C(=O)O)cc1`, the inhibition was 10.4% (inactive).
With `COc1ccc(CCNC(=O)Cc2ccc(C)cc2)cc1OC` the figure was 2.87% (inactive).
With `COC(C(=O)Nc1ccc(S(=O)(=O)Nc2ccc(C)c(C)c2)cc1)c1ccccc1` (stereo not given) the figure was 1.68% (inactive); with `CCCCC(O)(CCCC)C(=O)NN(C(=O)CCl)c1ccccc1`, 18.1% (active).
With `COc1ccc(CN(C)C(=O)CC(c2ccccc2)c2ccccc2)cc1` the figure was 2.03% (inactive).
On to `COC(=O)C(C)N(C#N)c1nc(C)nc(C)n1` (stereo not given), for which the inhibition is 1.79% (inactive).
With `CCC1Oc2ccccc2N(CC(=O)NCCCN2CCN(CC)CC2)C1=O` (stereo not given) the figure was 1.49% (inactive); with `O=C(OCN1C(=O)c2ccccc2C1=O)/C(=C\c1ccco1)NC(=O)c1ccccc1`, 83.3% (active).
For `CCCC(O)(CCC)C(=O)NN(C(=O)CCl)c1cccc(C)c1`, the inhibition is 27.6% (active).
With `CNC(=O)c1c(NC(NC(=O)c2ccco2)C(=O)c2ccc(Cl)cc2)sc2c1CCCC2` (stereo not given), the inhibition is 1.81% (inactive).
With `O=C(O)CC1(CC(=O)Nc2cccc(C(F)(F)F)c2)CCCC1` the figure was -5.07% (inactive); with `O=C(N/N=C/c1ccc([N+](=O)[O-])o1)c1cn(-c2ccccc2)nc1-c1ccc(F)cc1`, 1.54% (inactive); with `COc1ccc(C(C(=O)NC2CCCCC2)N(C(=O)CCl)c2ccccc2Cl)cc1` (stereo not given), 25.3% (active).
With `COc1ccc(/C=C/CN2CCN(Cc3ccc(C)cc3)C(CCO)C2)cc1` (stereo not given) the figure was 7.06% (inactive); with `Cc1sc(NC(=S)NC(=O)c2cccs2)nc1-c1ccc(CC(C)C)cc1`, -0.85% (inactive); with `COc1ccc(OC)c(NC(=O)c2cccc(S(=O)(=O)N3CCN(C(C)=O)CC3)c2)c1`, -1.16% (inactive).
As to `Cc1cccc(NC(=O)CSc2nnc(CCNC(=O)OC(C)(C)C)o2)c1C`, the inhibition was -2.25% (inactive).
With `COC(=O)N(NC(=O)C(O)(C(C)C)C(C)C)c1ccccc1` the figure was -0.72% (inactive).
For the molecule `COC(C[C@@H]1O[C@@H]1C(=O)[C@H](C)OCc1ccccc1)OC`, the inhibition is 28.4% (active).
Regarding `O=C(NCc1ccco1)/C(=C/c1ccco1)NC(=O)c1ccccc1`, the inhibition was 8.99% (inactive).
Regarding `O=C(Cc1ccccc1)Nc1cccc(NC(=O)c2ccccc2)c1`, the inhibition was -2.42% (inactive).
With `CN(Cc1ccccc1)C(=O)CSc1nc2ccccc2[nH]1` the figure was 2.91% (inactive).
With `Cc1c(C=O)c2ccccc2n1CCOc1ccccc1` the figure was 1.89% (inactive); with `C/C(=N\NC(N)=S)c1cccnc1`, 35.1% (active).
As to `Cc1ccc2oc(=O)c3cnn(CC(=O)N(Cc4ccco4)C4CCCCC4)c3c2c1`, the inhibition is 42.9% (active).
As for `Cc1cc(C)n(-c2nc(O)cc(=O)[nH]2)n1`, the inhibition was -2.61% (inactive).

As usually defined, the inhibition is the change of the read-out against control, counted positive when it falls.

Source of the values: PubChem BioAssay AID1906 (The Scripps Research Institute Molecular Screening Center, 2009).
